# Results reported in PubChem BioAssay (NCATS).
# Records with an inconclusive call do not appear. A call without a number means that no potency is given here. Activity calls are given as the source filed them. The call rests on the fitted dose curve; in most records, active means well fitted curve in the direction sought with a large enough effect; inconclusive means small, poorly fitted or top-dose-only effect, or another doubt; inactive means no such curve, though single readings can be large; an effect the other way counts as inactive or inconclusive.
# What was measured:
# [1] = biological target: N-terminal Xaa-Pro-Lys N-methyltransferase 1 (Homo sapiens) (UniProt Q9BV86); assay: qHTS Assay for Inhibitors of N-terminal methyltransferase 1 (NTMT1): LOPAC validation of the NTMT1 SAHH-coupled ThioGlo3 Assay (AID 1347143);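 further: SAH from peptide methylation measured as thiol fluorescence via SAHH coupling and ThioGlo3; nearly all actives have a fitted effect of over 70% in size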; further: potency means the concentration at half of the fitted maximal effect
# N-terminal Xaa-Pro-Lys N-methyltransferase 1 (Homo sapiens), sequence (Q9BV86 whole entry, looked up): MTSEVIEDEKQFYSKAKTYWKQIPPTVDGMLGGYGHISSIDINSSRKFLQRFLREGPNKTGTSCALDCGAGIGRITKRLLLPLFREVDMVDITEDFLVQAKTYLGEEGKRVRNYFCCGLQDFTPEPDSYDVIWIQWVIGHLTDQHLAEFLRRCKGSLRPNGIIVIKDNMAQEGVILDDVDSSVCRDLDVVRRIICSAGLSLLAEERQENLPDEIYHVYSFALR
# In short: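 Recombinant human NTMT1 (125nM) was pre-incubated 1 min at room temperature with compounds over a concentration range, then a mix of 100uM SAM, 10uM SAHH and 15uM ThioGlo3 (concentrations in added reagent) was added. ThioGlo3 fluorescence (ex 340/em 450nm) after 30 min was normalized to the initial reading.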
# [2] = tested on: Zika virus NS2B-NS3 protease (unlinked); assay: Optimization of GU AMC qHTS for Zika virus inhibitors: Unlinked NS2B-NS3 protease assay (AID 1347151); further: nearly all actives have a fitted effect of over 80% in size; further: potency means the concentration at half of the fitted maximal effect
# In short: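 Percent inhibition is derived from the 15-min change in AMC fluorescence, normalized against no-inhibitor and no-enzyme controls, then fitted to a 4-parameter Hill curve. Aprotinin was the intraplate control.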
# [3] = tested on: Zika virus NS2B-NS3 protease; assay: Primary screen GU AMC qHTS for Zika virus inhibitors (AID 1347154); further: nearly all actives have a fitted effect of over 70% in size; further: potency means the concentration at half of the fitted maximal effect
# In short: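 Unlinked Zika NS2B hydrophilic domain–NS3 protease complex at 25 nM in 10 mM Tris-HCl pH 8.0, 0.01% Tween 20, with an AMC peptide substrate. Fluorescence change (340/450 nm) over 15 min at room temperature, normalized to controls, fitted to 4-parameter Hill.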
# [4] = qHTS of pediatric cancer cell lines to identify multiple opportunities for drug repurposing: Confirmatory screen for OHS-50 cells (AID 1347128);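 further: compound exposure lasted 48 h at 37 degrees C; nearly all actives have a fitted effect of over 55% in size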
# In short: (§1)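 Viability after 48 h compound treatment at 37C, 500-1,000 cells/well, read as ATP luminescence with CellTiter-Glo. Primary screens used 11-point (MIPE, 0.78 nM-46 µM) or 8-point (NPC, 0.59 nM-46 µM) final concentrations; follow-up screens used 11-point dilutions.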
# [5] = qHTS of pediatric cancer cell lines to identify multiple opportunities for drug repurposing: Confirmatory screen for SK-N-SH cells (AID 1347129);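 further: cells exposed to compound for 48 h before viability read; nearly all actives have a fitted effect of over 60% in size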; further: potency means the concentration at half of the fitted maximal effect
# In short: as §1
# [6] = tested on: Zika virus NS2B-NS3 protease (linked construct); assay: Confirmatory screen NINDS AMC qHTS for Zika virus inhibitors (AID 1347152);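 further: AMC fluorescence gain from cleaved Bz-Nle-KRR-AMC substrate over 15 min; top concentration of the series differs between compounds; nearly all actives have a fitted effect of over 70% in size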
# In short: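 In this dose-response qHTS, AMC release from 10 microM Bz-Nle-KRR-AMC by 1 nM linked protease is measured over 15 minutes (about 20% conversion) at pH 8.0. Percent inhibition is fitted to a 4-parameter Hill curve.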
# [7] = tested on: Zika virus NS2B-NS3 protease (unlinked complex); assay: Confirmatory screen GU AMC qHTS for Zika virus inhibitors (AID 1347153); further: nearly all actives have a fitted effect of over 70% in size
# In short: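 Unlinked NS2B-NS3 complex (25 nM) in 10 mM Tris-HCl pH 8.0, 0.01% Tween 20 preincubated 15 min with compound, then 10 microM Bz-Nle-KRR-AMC (Km 18.3 µM). Fluorescence change over 15 min, normalized, Hill-fitted.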
smiles,measurement,setting,value
O=C(O)Cc1cnc[nH]1,Potency,[1],inactive
same,Potency,[2],inactive
same,Potency,[3],inactive
CC(=O)[C@H]1CCC2C3CC[C@H]4C[C@H](O)CC[C@]4(C)C3CC[C@@]21C (some centres undefined),Potency,[1],inactive
same,Potency,[2],inactive
C[C@]12N[C@H](Cc3ccccc31)c1ccccc12,Potency,[1],inactive
same,Potency,[2],inactive
CS(=N)(=O)CC[C@H](N)C(=O)O (some centres undefined),Potency,[1],inactive
same,Potency,[2],inactive
CN1C2CCC1CC(OC(=O)c1cc(Cl)cc(Cl)c1)C2 (centres undefined),Potency,[1],inactive
same,Potency,[2],inactive
C[C@]12Cc3cn[nH]c3C[C@@H]1CC[C@@H]1[C@H]2CC[C@@]2(C)[C@H]1CC[C@]2(C)O,Potency,[4],inactive
same,Potency,[5],inactive
same,Potency,[3],inactive
Cc1nccc2c1[nH]c1ccccc12,Potency,[1],79.4 µM (active)
same,Potency,[2],26.7 µM (active)
same,Potency,[3],26.7 µM (active)
C[N+]1(C)C2CC(OC(=O)[C@H](CO)c3ccccc3)CC1C1OC12 (some centres undefined),Potency,[1],inactive
CC1=NN=C(c2ccc(N)cc2)c2cc3c(cc2C1)OCO3,Potency,[1],56.2 µM (active)
CC[C@@H]1C(=O)OC[C@@H]1Cc1cncn1C,Potency,[1],inactive
NC(=O)CN1CC(O)CC1=O (centres undefined),Potency,[1],inactive
same,Potency,[2],inactive
CCCCc1ccc(C(=O)O)nc1,Potency,[1],inactive
same,Potency,[2],inactive
CCCCCC[C@H]1C(=O)O[C@H](C)[C@H](NC(=O)c2cccc(NC=O)c2O)C(=O)O[C@@H](C)[C@@H]1OC(=O)CC(C)C,Potency,[5],9.35 µM (active)
COc1cc(C(O)CN)ccc1O (centres undefined),Potency,[1],inactive
same,Potency,[2],inactive
c1ccc(C2(c3ccccc3)CC2C2=NCCN2)cc1 (centres undefined),Potency,[1],inactive
same,Potency,[2],inactive
O=C(O)[C@@H]1CCN1,Potency,[1],inactive
same,Potency,[2],inactive
CC(C)NC(C)Cc1ccc(I)cc1 (centres undefined),Potency,[1],inactive
same,Potency,[2],inactive
O=C(O)CC[N+](=O)[O-],Potency,[1],inactive
same,Potency,[2],inactive
CC(C)Oc1cccnc1N(C)C1CCN(Cc2ccccc2)CC1,Potency,[1],56.2 µM (active)
same,Potency,[2],29.9 µM (active)
same,Potency,[6],inactive
same,outcome,[7],inactive
Cn1cnc(CCN)c1,Potency,[1],inactive
same,Potency,[2],inactive
C#CCOC(=O)C1=CCCN(C)C1,Potency,[1],inactive
same,Potency,[2],inactive
same,Potency,[3],inactive
